Assay results taken from the supplement of paper PMC6522484.
± gives the standard deviation of the averaged measurements.

tested on: SW480; assay: TCF/Wnt firefly luciferase reporter signal relative to plate median (fraction of plate median); higher = higher Wnt reporter signal; conditions: 5 µM; treatment time 24 h; reporter: 7TFP
Procedure, shortened: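 Per-well firefly luciferase or CellTiterGlo luminescence, normalised to the plate median, is what is reported. It was measured in colorectal cancer cells with stable lentiviral TCF/Wnt firefly luciferase reporters after a 24 h treatment with library compounds at a final 5 µM. The mean of two independent replicates is given.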

| Compound | TCF/Wnt firefly luciferase reporter signal |
| --- | --- |
| Nc1nc(=O)c2[nH]c(=O)cnc2[nH]1 | 0.987 ± 0.075 |
| CC#C[C@]1(O)CC[C@H]2[C@@H]3CCC4=CC(=O)CCC4=C3[C@@H](c3ccc(N(C)C)cc3)C[C@@]21C | 1.01 ± 0.063 |
| CC1(C)C=Cc2cc3ccc(=O)oc3cc2O1 | 1.165 ± 0.0071 |
| CN(C)CCOc1ccc(/C(=C(/CCCl)c2ccccc2)c2ccccc2)cc1 | 1.05 ± 0.073 |
| CC(C)(C)CC(C)(C)c1ccc(O)c(Cc2ccc(Cl)cc2Cl)c1 | 0.891 ± 0.11 |
| CC(=O)N[C@@H](CS)C(=O)O | 1.07 ± 0.16 |
| Cn1c(=O)c2nc[nH]c2n(C)c1=O | 0.986 ± 0.077 |
| CC(C)CC(NC(=O)OCC1c2ccccc2-c2ccccc21)C(=O)O (stereo in doubt) | 1.02 ± 0.029 |
| C=C1C(=O)[C@]23[C@H](CC[C@@H]1[C@@H]2O)[C@]12CO[C@@]3(O)[C@H](O)[C@H]1C(C)(C)CC[C@@H]2O | 0.731 ± 0.035 |
| O=c1cc(CO)occ1O [Kojic acid (Biofocus)] | 1.12 ± 0.035 |
| c1coc(CNc2ncnc3[nH]cnc23)c1 | 1.04 ± 0.042 |
| CC(=O)O[C@H]1CC[C@]2(C)C(C[C@@H](OC(C)=O)[C@]3(C)C4=CC(=O)O[C@H](c5ccoc5)[C@@]4(C)CCC23)C1(C)C (stereo partly drawn) [3-DEOXO-3beta-ACETOXYDEOXYDIHYDROGEDUNIN] | 0.864 ± 0.09 |
| NCCNCCNCCN | 1.03 ± 0.052 |
| CCCc1nn(C)c2c(=O)[nH]c(-c3cc(S(=O)(=O)N4CCN(C)CC4)ccc3OCC)nc12 | 1.09 ± 0.028 |
| Oc1c(Cl)cc(Cl)c2cccnc12 | 1.07 ± 0.021 |
| CC(C)CCC[C@@H](C)[C@H]1CC[C@H]2[C@@H]3CC(=O)[C@H]4C[C@@H](O)CC[C@]4(C)[C@H]3CC[C@]12C [5alpha-CHOLESTAN-3beta-OL-6-ONE] | 0.874 ± 0.047 |
| C[C@H](N)[C@H](O)c1cccc(O)c1 | 0.915 ± 0.0071 |
| CC(C(=O)O)c1cccc(Oc2ccccc2)c1 (configuration not stated) | 1.11 ± 0.042 |
| Clc1ccc(CSC(Cn2ccnc2)c2ccc(Cl)cc2Cl)cc1 (configuration not stated) | 0.952 ± 0.036 |

| Compound | TCF/Wnt firefly luciferase reporter signal |
| --- | --- |
| CC(=O)O[C@]1(C(C)=O)CC[C@H]2[C@@H]3C=C(Cl)C4=CC(=O)[C@@H]5C[C@@H]5[C@]4(C)[C@H]3CC[C@@]21C | 0.923 ± 0.22 |
| CC(=O)OC1CCC2(C)C(=CCC3C2CCC2(C)C(C(C)CCCC(C)C)CCC32)C1 (configuration not stated) | 1.11 ± 0.15 |
| CCC(=O)C1(C)OC1C(C)CC(C)C1OC(=O)CC2(O)CC=C(C)C(O2)/C(C)=C/CCCC(OC2CC(OC(N)=O)C(O)C(C)O2)/C=C/C(C)C(O)C1C (configuration not stated) [Irumamycin] | 1.02 ± 0.034 |
| CC(=O)O[C@@H]1CC2C(C)(CC[C@H](O)C2(C)C)C2CC[C@]3(C)C(=CC(=O)O[C@H]3c3ccoc3)C21C (stereo partly drawn) [3beta-HYDROXYDEOXODIHYDRODEOXYGEDUNIN] | 1.12 ± 0.014 |
| CCCc1nc(C(C)(C)O)c(C(=O)OCc2oc(=O)oc2C)n1Cc1ccc(-c2ccccc2-c2nnn[nH]2)cc1 | 1.11 ± 0.042 |
| CCOc1ccc(Cc2nccc3cc(OCC)c(OCC)cc23)cc1OCC | 0.95 ± 0.099 |
| Cc1ccc(Cl)c(Nc2ccccc2C(=O)O)c1Cl | 1.05 ± 0.064 |
| C=C1CC[C@@H]2[C@](C)(CO)[C@H](O)CC[C@@]2(C)[C@@H]1C/C=C1/C(=O)OC[C@H]1O | 0.987 ± 0.033 |
| C[C@@H]1O[C@@H](O[C@H]2[C@H](Oc3cc(O)c4c(c3)O[C@H](c3ccc(O)cc3)CC4=O)O[C@H](CO)[C@@H](O)[C@@H]2O)[C@H](O)[C@H](O)[C@H]1O | 1.01 ± 0.16 |
| c1ccc2c(c1)CCCC2C1=NCCN1 (configuration not stated) | 0.985 ± 0.0014 |
| CO/N=C(\C(=O)N[C@@H]1C(=O)N2C(C(=O)OC(C)OC(C)=O)=C(COC(N)=O)CS[C@H]12)c1ccco1 (some centres not stated) | 1 |
| CC1=CC(=O)CC(C)(C)C1(O)/C=C/C(C)=C\C(=O)O (mixture of isomers) [ABSCISIC ACID (cis,trans; )] | 1.18 ± 0.13 |
| O=CN(O)CCCC(NC(=O)C(CO)NC(=O)C1COC(c2ccccc2O)=N1)C(=O)NCCC(=O)NC1CCCN(O)C1=O (configuration not stated) [Oxachelin hydrate] | 0.946 ± 0.16 |
| Cc1cc(/C=C/c2ccc3cc(N(C)C)ccc3[n+]2C)c(C)n1-c1ccccc1 | 0.588 ± 0.085 |
| CC(C)c1cccc(=O)c(O)c1 | 0.985 ± 0.064 |
| CCOC(=O)c1c(C)cc(OC)cc1O | 1.04 ± 0.064 |
| CC1=C(/C=C/C(C)=C/C=C/C(C)=C/C=C/C=C(C)/C=C/C=C(C)/C=C/C2=C(C)C(=O)[C@@H](O)CC2(C)C)C(C)(C)C[C@H](O)C1=O | 0.824 ± 0.099 |
| CC[C@H]1OC(=O)C[C@@H](O)[C@H](C)[C@@H](O[C@@H]2O[C@H](C)[C@@H](O[C@H]3C[C@@](C)(O)[C@@H](O)[C@H](C)O3)[C@H](N(C)C)[C@H]2O)[C@@H](CC=O)C[C@@H](C)C(=O)/C=C/C(C)=C/[C@@H]1CO[C@@H]1O[C@H](C)[C@@H](O)[C@@H](OC)[C@H]1OC | 1.035 ± 0.0071 |
